The record followed here is PubChem BioAssay (Tox21).

Assay [1] in a line: qHTS assay to identify small molecule antagonists of the estrogen related receptor (ERR) signaling pathway from Tox21 library - cell viability counter screen (AID 1224834). Further: nearly all actives have a fitted effect of over 30% in size. Summed up:
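Viability readout (CellTiter-Fluor fluorescence, 30 min at 37 C) multiplexed with the ERR assay; cells treated 17.5 h at 37 C with compounds delivered in DMSO.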
A general note: qHTS replaces the single test concentration by a dilution series.

The target in assay [2] is Luciferin 4-monooxygenase (Photinus pyralis) (UniProt P08659). Description: qHTS assay to identify small molecule inhibitors of firefly luciferase (AID 1224835). Further: nearly all actives have a fitted effect of over 25% in size. Further: potency means the concentration at half of the fitted maximal effect. The gist of the method: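 Quantitative HTS format; KM concentrations of both substrates. Purified P. pyralis FLuc activity quantified from luminescence images.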
The nature of assay [3]: qHTS assay to identify small molecule agonists of the constitutive androstane receptor (CAR) signaling pathway - cell viability counter screen (AID 1224836). Further: nearly all actives have a fitted effect of over 45% in size. Summed up:
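HepG2 cells stably carrying hCAR and a CYP2B6-2.2kb reporter were plated 4 h, then given compounds at 15 concentrations plus PK11195 (final 0.75 uM). After 23 h at 37 C, viability was read by CellTiter-Fluor fluorescence.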

A short description of assay [4]: qHTS assay to identify small molecule antagonists of the constitutive androstane receptor (CAR) signaling pathway - cell viability counter screen (AID 1224837). Further: nearly all actives have a fitted effect of over 45% in size. The gist of the method: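 Fluorescence from CellTiter-Fluor served as the viability signal. Human hepatoma HepG2 cells stably bearing hCAR and CYP2B6-2.2kb received compound plus CITCO (50 nM final) for 23 hr.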

Assay [5] addresses Nuclear receptor subfamily 1 group I member 3 (Homo sapiens) (UniProt Q14994). Description: qHTS assay to identify small molecule antagonists of the constitutive androstane receptor (CAR) signaling pathway (AID 1224838). Further: nearly all actives have a fitted effect of over 40% in size. The gist of the method:
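Quantitative HTS in double-stable HepG2-CYP2B6-hCAR cells. After 4 h plating, cells get compound (15 concentrations) and CITCO at 50 nM final, incubate 24 h at 37 C, then ONE-Glo luminescence is read.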

A short description of assay [6]: qHTS assay to identify small molecule antagonists of the estrogen related receptor signaling pathway with the pleiotropic PPARgamma coactivator (PGC) from Tox21 10K library - cell viability counter screen (AID 1224840; active means well fitted cell-killing curve with a large enough effect in the repeat runs, not every such curve was filed as active; further: nearly all actives have a fitted effect of over 40% in size). Summed up: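 Compounds in DMSO, alongside positive and negative controls, were pinned onto PGC/ERR cells (2,000 per well). Exposure lasted 17.5 hours at 37 C, followed by a 30-minute CellTiter-Fluor incubation and fluorescence reading.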

The target in assay [7] is Thyrotropin receptor (Homo sapiens) (UniProt P16473). Description: qHTS assay to identify small molecule agonists of the thyroid stimulating hormone receptor (TSHR) signaling pathway (AID 1224843; calls by dose curve; further: nearly all actives have a fitted effect of over 45% in size). Summed up: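 Cell line HEK293 with TSHR; density 800/well. Exposure 30 min RT. Readout HTRF cAMP (cAMP-d2/anti-cAMP-cryptate), 1 h RT before reading.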
Assay [8] in a line: qHTS assay to identify small molecule agonists of the hypoxia (HIF-1) signaling pathway - cell viability counter screen (AID 1224844; calls by dose curve; further: nearly all actives have a fitted effect of over 50% in size). The gist of the method:
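Luminescent ATP content (CellTiter-Glo, 30 min, room temperature) served as the viability measure in HRE-bla ME-180 cells exposed to compounds for 17 hrs in low-serum medium (0.5% dialyzed FBS).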

A short description of assay [9]: qHTS assay to identify small molecule agonists of H2AX (AID 1224845; active means well fitted activation curve with a large enough effect in the signal ratio in the repeat runs, not every such curve was filed as active; the % refers to the signal ratio). The gist of the method: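 Wild-type CHO-K1 cells plated overnight, then exposed 3 hr at 37C to compounds at 15 concentrations (0.76% DMSO). Lysed, then HTRF anti-pH2AX(S139)-cryptate/anti-H2AX-d2 detection after 24 hr at room temperature; emissions 665 and 620 nm.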
Assay [10] in a line: qHTS assay to identify small molecule agonists of the hypoxia (HIF-1) signaling pathway (AID 1224846; active means well fitted activation curve with a large enough effect in the signal ratio in the repeat runs, not every such curve was filed as active; the % refers to the signal ratio). The gist of the method: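 Measured by blue/green FRET after loading CCF4-AM: beta-lactamase expressed from a hypoxia response element in ME-180 cells. Test agents were delivered in DMSO and left 17 hrs; cells had been plated 5 hrs earlier in low-serum (0.5% dialyzed FBS) medium.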

Assay [11] can be described thus: qHTS assay to identify small molecule agonists of H2AX - cell viability counter screen (AID 1224847; calls by dose curve; further: top concentration of the series differs between compounds; nearly all actives have a fitted effect of over 30% in size). The gist of the method:
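Wild-type CHO-K1 cells (10% FBS medium) were plated overnight at 37C, exposed to compounds at 15 concentrations for 3 hr at 37C (0.76% DMSO final), and viability was read as CellTiter-Glo luminescence after 30 min at room temperature.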

Assay [12] is described as follows: qHTS RealTime-Glo MT Cell Viability Assay in HepG2 cells - 24 hour (AID 1224867). Further: nearly all actives have a fitted effect of over 50% in size. Summed up:
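Compound treatment began 5 h after plating HepG2 cells (600/well) with NanoLuc luciferase and prosubstrate. Plates stayed at 37 C for 40 h; luminescence was captured at six time points, 0 h through 40 h.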

Assay [13] can be described thus: qHTS RealTime-Glo MT Cell Viability Assay in HEK293 cells - 32 hour (AID 1224868). Further: top concentration of the series differs between compounds; nearly all actives have a fitted effect of over 50% in size. The gist of the method: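 Quantitative high-throughput screen of the Tox21 10K library in HEK293: cells and RealTime-Glo reagents plated together, compound added at 5 h, luminescence monitored through 40 h at 37 C.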
The nature of assay [14]: A CellTox Green Cytotoxicity Assay to monitor cytotoxicity in HEK293 cells - 0 hour (AID 1224869). Further: nearly all actives have a fitted effect of over 50% in size. The gist of the method:
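Each value comes from one timepoint of a single continuous run in which HEK293 cells with CellTox Green were exposed to compound for up to 40 h at 37 C, dye fluorescence rising with cell death.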

For assay [15], the target named is Nuclear receptor subfamily 1 group I member 3 (Homo sapiens) (UniProt Q14994). Description: qHTS assay to identify small molecule agonists of the constitutive androstane receptor (CAR) signaling pathway (AID 1224839).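 Further: HepG2 cells stably carrying human CAR and a CYP2B6 luciferase reporter; nearly all actives have a fitted effect of over 15% in size.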 Summed up:
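HepG2 cells stably expressing hCAR and a CYP2B6-2.2kb luciferase reporter were treated with compounds at 15 concentrations plus 0.75 uM PK11195 (final) for 24 h at 37 C; luminescence was read after ONE-Glo addition.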

The nature of assay [16]: qHTS assay to identify small molecule antagonists of the estrogen related receptor signaling pathway with the pleiotropic PPARgamma coactivator (PGC) from Tox21 10K library (AID 1224841; call rule not given here). The gist of the method:
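Compound exposure ran 18 hours at 37 C in PGC/ERR cells (2,000/well) that had first rested 6 hours in a 37 C/5% CO2 incubator. Luciferase activity was then detected with One-Glo after a 30-minute room-temperature step.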

Assay [17] can be described thus: qHTS assay to identify small molecule agonists of the estrogen related receptor signaling pathway with the pleiotropic PPARgamma coactivator (PGC) from Tox21 10K library (AID 1224842). Further: nearly all actives have a fitted effect of over 15% in size. The gist of the method:
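PGC/ERR reporter cells (NTP line) were seeded 2,000 per well, rested 6 h at 37 C/5% CO2, then pin-dosed with compounds in DMSO for 18 h at 37 C; luciferase read by One-Glo luminescence after 30 min at room temperature.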

Assay [18] can be described thus: qHTS assay to identify small molecule antagonists of the estrogen related receptor (ERR) signaling pathway from Tox21 library (AID 1224848). Further: nearly all actives have a fitted effect of over 50% in size. Summed up:
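Screening used an ERR reporter line supplied by NTP, exposed for 18 h at 37 C to library compounds delivered in DMSO. Signal was luciferase luminescence developed with ONE-Glo at room temperature for 30 min.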

The nature of assay [19]: qHTS assay to identify small molecule agonists of the estrogen related receptor (ERR) signaling pathway from Tox21 library (AID 1224849; calls by dose curve; further: nearly all actives have a fitted effect of over 15% in size). The conditions noted are these: ERR reporter cell line, ONE-Glo luciferase, 18 h; at 92.4 µM (top of the series) unless noted. The gist of the method: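 We plated ERR reporter cells, waited 6 h, added compounds in DMSO by pin tool and incubated them 18 h at 37 C. ONE-Glo was then added and luminescence read after 30 min.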

A number with no mark means an inactive call. Results filed as inconclusive are left out. The source made the active and inactive calls. Unless noted, the call rests on the fitted dose curve; in most records, active means well fitted curve in the direction sought with a large enough effect in the repeat runs; inconclusive means weak or mixed curves; inactive means no such curve, though single readings can be large; an effect the other way counts as inactive or inconclusive.
On the % scale 0 is the no-effect control and ±100 the full control effect.

Nuclear receptor subfamily 1 group I member 3 (Homo sapiens), sequence (Q14994 whole entry, looked up): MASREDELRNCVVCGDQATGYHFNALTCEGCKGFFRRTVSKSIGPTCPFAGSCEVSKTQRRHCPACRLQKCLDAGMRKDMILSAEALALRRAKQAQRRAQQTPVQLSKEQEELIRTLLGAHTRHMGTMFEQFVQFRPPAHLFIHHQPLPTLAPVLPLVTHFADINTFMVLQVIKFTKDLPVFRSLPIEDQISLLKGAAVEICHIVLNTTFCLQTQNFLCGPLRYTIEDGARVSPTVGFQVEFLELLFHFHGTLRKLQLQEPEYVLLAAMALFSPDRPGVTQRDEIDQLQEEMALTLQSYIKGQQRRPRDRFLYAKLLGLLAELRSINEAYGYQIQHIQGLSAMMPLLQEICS
Thyrotropin receptor (Homo sapiens), sequence (P16473 whole entry, looked up): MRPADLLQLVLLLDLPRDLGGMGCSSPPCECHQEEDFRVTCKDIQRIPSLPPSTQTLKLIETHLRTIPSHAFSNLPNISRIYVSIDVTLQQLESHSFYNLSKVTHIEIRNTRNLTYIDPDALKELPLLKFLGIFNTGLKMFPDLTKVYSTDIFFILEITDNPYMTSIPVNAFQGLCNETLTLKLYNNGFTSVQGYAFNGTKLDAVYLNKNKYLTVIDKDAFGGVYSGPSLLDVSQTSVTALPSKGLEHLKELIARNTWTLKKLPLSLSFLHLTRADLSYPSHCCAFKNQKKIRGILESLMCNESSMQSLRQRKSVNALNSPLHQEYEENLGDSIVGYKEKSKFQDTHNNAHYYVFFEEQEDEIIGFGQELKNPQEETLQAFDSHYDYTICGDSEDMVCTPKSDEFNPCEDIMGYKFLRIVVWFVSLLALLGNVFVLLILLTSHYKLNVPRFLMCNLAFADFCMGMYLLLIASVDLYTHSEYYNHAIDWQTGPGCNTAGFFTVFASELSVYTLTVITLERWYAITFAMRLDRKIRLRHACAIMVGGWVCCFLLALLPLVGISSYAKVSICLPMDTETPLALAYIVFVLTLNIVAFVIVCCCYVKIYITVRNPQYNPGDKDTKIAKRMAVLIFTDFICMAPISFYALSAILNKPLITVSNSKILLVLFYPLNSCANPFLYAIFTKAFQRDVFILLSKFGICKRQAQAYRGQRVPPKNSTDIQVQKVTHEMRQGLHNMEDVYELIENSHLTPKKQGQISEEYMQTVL
Luciferin 4-monooxygenase (Photinus pyralis), sequence (P08659 whole entry, looked up): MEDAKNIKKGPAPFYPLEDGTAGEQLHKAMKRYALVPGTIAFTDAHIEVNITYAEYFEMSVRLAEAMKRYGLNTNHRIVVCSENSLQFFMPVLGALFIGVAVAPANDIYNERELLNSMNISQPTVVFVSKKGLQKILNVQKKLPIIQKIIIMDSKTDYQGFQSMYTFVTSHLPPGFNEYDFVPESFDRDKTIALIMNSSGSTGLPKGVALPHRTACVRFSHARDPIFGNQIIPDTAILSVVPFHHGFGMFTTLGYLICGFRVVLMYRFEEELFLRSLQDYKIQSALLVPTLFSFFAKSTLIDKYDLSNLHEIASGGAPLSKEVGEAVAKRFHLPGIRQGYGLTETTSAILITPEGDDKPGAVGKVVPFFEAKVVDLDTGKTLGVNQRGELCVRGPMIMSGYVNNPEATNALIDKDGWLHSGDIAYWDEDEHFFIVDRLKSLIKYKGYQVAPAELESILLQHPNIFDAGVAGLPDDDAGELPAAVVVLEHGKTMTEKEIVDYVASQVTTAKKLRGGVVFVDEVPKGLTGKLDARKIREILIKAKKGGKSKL

Take `CCC(=O)OCc1ccc(OC)cc1`: the Potency result in assay [1], in [2], in [3], in assay [4], in assay [5] and in assay [6] was “inactive” in each case. The Potency entry in [7], in assay [8], in assay [9], in assay [11], in assay [12] and in [13] was “inactive” throughout. Also, the Potency result in assay [14] is “inactive”. The molecule was classed as inactive in assay [10].

Consider `O=C1NC(=O)c2cccc3cccc1c23`, for which the Potency entry in assay [1], in assay [2], in [3], in [4], in assay [5] and in assay [15] was “inactive” each time. The Potency result in assay [6], in [7], in [11], in assay [12], in [13] and in assay [14] was “inactive” throughout. In assay [10], the call was inactive.

Turning to `CCOC(=O)C(C)O` (stereo not given), the Potency entry in assay [1], in assay [2], in [3], in [4], in assay [5] and in assay [15] was “inactive” in each case. Further, the Potency result in assay [6], in assay [8], in assay [9], in assay [11], in [12] and in [13] was “inactive” in each case. Moreover, in [14], the Potency result was “inactive”. Moreover, the result in [10] was inactive.

For `Nc1ccc(F)cc1`, the Potency result in assay [1], in assay [2], in assay [3], in assay [4], in [5] and in [15] was “inactive” in each case. In addition, the Potency result in [16], in assay [17], in assay [8], in [9], in [11] and in assay [18] was “inactive” in each case. In addition, the Potency result in [12] and in assay [14] was “inactive” throughout. Also, the result in assay [10] was inactive. In addition, in [19], the activity change, positive = activation was 0.224%.

Take `CCCC(=O)OC(=O)CCC`: the Potency entry in assay [1], in assay [2], in assay [3], in [4], in assay [5] and in assay [15] was “inactive” throughout. Besides, the Potency result in assay [6], in assay [7], in [9], in assay [11], in assay [12] and in assay [14] was “inactive” throughout. Also, the call in assay [10] was inactive.

Take `c1ccc2sc(SSc3nc4ccccc4s3)nc2c1`: the viability change, negative = cytotoxic is 0.18% [at 19 µM] in assay [1], 1.07% [at 19 µM] in assay [3] and 10.2% [at 19 µM] in assay [6]. For the same molecule, the Potency in assay [2] was 10.7 µM (active). The activity change, negative = cytotoxicity in assay [4] is 11.8% [at 19 µM]; in assay [8], -3.54% [at 15.8 µM]; in assay [11] it was 3.41% [at 31.6 µM]; in [12], 4.65% [at 15.8 µM]. Moreover, in assay [5], the activity, negative = inhibition was 80.4% [at 19 µM]. The activation was -4.06% [at 19 µM] in [7] and 0.936% [at 15.8 µM] in assay [10]. Also, the activation (H2AX phosphorylation) in assay [9] is 0.89% [at 31.6 µM]. For the same molecule, the activity change, negative = cytotoxic in assay [13] was 12.7% [at 15.8 µM]. In assay [14], the cytotoxicity was 4.7% [at 15.8 µM].

As for `N[C@@H](Cc1cc(I)c(O)c(I)c1)C(=O)O`, the Potency entry in [1], in assay [2], in [3], in assay [4], in [5] and in assay [15] was “inactive” in each case. In addition, the Potency result in [16], in [17], in assay [7], in assay [9], in assay [11] and in [18] was “inactive” in each case. The Potency result in assay [12] and in [14] was “inactive” throughout. In [10], the call was inactive. In assay [19], the activity change, positive = activation was 2.55% [at 42.5 µM].
